Compound activity (PubChem)
HT1080NT lethal: qHTS for induction of synthetic lethality in tumor cells producing 2HG: qHTS for the HT-1080-NT fibrosarcoma cell line | HT-1080-NT fibrosarcoma viability, CellTiter-Glo ATP luminescence, 48 h | Potency, µM (top dose mostly 46.1 µM), most hits filed as cytotoxic | 360,000 compounds, 1.6% hits | AID 686970, 2013;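 also: NT is the 2HG producing partner of a matched IDH1 knockdown line; nearly all actives have a fitted effect of over 55% in size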
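Toxicity toward the 2HG-producing NT line was scored as %Activity, normalised to DMSO and no-cell wells, from CellTiter-Glo luminescence after 48 hours' treatment.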
DT40 TDP1 CPT: qHTS for Inhibitors of human tyrosyl-DNA phosphodiesterase 1 (TDP1): qHTS in cells in presence of CPT | AID 686979, 2013 | 420,000 compounds, 12% hits | chicken DT40 Tdp1-/-;hTDP1 cells + 20 nM CPT, ATP luminescence, 48 h | Potency, µM (top dose mostly 46.2 µM), hits mostly inhibitors; also: nearly all actives have a fitted effect of over 55% in size
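Chicken DT40 Tdp1-/- cells stably complemented with human TDP1 were seeded at 400 cells/well in medium containing 20 nM camptothecin, exposed to pin-transferred compounds, and grown at 37 °C for at least 48 hr. Viability was read as ATP luminescence.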
KB-V1 MDR tox: qHTS assay for MDR1-selective chemotherapeutics: Primary screen using the drug-selected MDR subline cells KB-V1 | Potency, µM (doses to about 46.1 µM), usual class: cytotoxic | 400,000 compounds, 3.4% hits | KB-V1 MDR cells viability, CellTiter-Glo, 72 h; also: nearly all actives have a fitted effect of over 60% in size
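In this primary screen, KB-V1 cells overexpressing P-gp are incubated with library compounds (lowest to highest concentration) for 72 h at 37 degrees C before a luminescent ATP viability read.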
TDP1 cell noCPT: qHTS for Inhibitors of human tyrosyl-DNA phosphodiesterase 1 (TDP1): qHTS in cells in absence of CPT; DT40 Tdp1-/- hTDP1 cells, no CPT, ATP luminescence, 48 h; Potency, µM (doses to about 46.2 µM), most hits filed as inhibitors; 420,000 compounds, 15% hits; AID 686978, 2013; also: nearly all actives have a fitted effect of over 55% in size
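Seeded 400 DT40-hTDP1 cells/well (vehicle DMSO, no 20 nM CPT); pinned compounds; ≥48 hr at 37 °C; CellTiter-Glo luminescence as viability measure.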
HT1080 IDH1KD tx: qHTS for induction of synthetic lethality in tumor cells producing 2HG: qHTS for the HT-1080-IDH1KD cell line. HT-1080 IDH1 knockdown viability, ATP luminescence, 48 h. Potency, µM (titrated, usually from 46.1 µM), actives largely listed as cytotoxic. 360,000 compounds, 2% hits
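% activity derives from luminescence (CellTiter-Glo), normalised to DMSO and no-cell wells. HT-1080-IDH1KD cells, 750/well, had 48 h compound exposure at 37 °C.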
KB-3-1 cytotox: qHTS assay for MDR1-selective chemotherapeutics: Primary screen using the parental adenocarcinoma cell KB-3-1; KB-3-1 viability, CellTiter-Glo ATP luminescence, 72 h; Potency, µM (top dose mostly 46.1 µM), most hits filed as cytotoxic; 400,000 compounds, 1.4% hits; AID 1347075, 2019; also: nearly all actives have a fitted effect of over 60% in size
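Cytotoxicity in the drug-sensitive parental line KB-3-1 was scored as loss of CellTiter-Glo luminescence following 72 h incubation with compound. Values come from curve fitting of normalized concentration-response data.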
A number is an active result; i = inactive; ? = inconclusive; nt = no result shown. An excerpt weighted towards active compounds, which were near 19% of everything screened. Calls follow the shape of the dose curve; as a rule, active = well fitted curve in the direction sought with a large enough effect; inconclusive = small, poorly fitted or top-dose-only effect, or another doubt; inactive = no such curve, though single readings can be large; an effect the other way counts as inactive or inconclusive.

SMILES | HT1080NT lethal | DT40 TDP1 CPT | KB-V1 MDR tox | TDP1 cell noCPT | HT1080 IDH1KD tx | KB-3-1 cytotox
C#CCSc1nc(Cc2ccc(Cl)cc2)nc2ccccc12 | i | i | 16µM | ? | i | i
O=C(NCC(c1ccco1)N1CCN(c2ccccc2F)CC1)c1cccs1 (configuration not stated) | i | i | i | ? | i | i
Cc1ccc(C)c(NC(=O)CCN2C(=O)c3ccccc3C2=O)c1 | i | i | ? | i | i | i
COc1ccc(S(=O)(=O)N2CCCCC2)cc1NS(=O)(=O)c1ccc(CNC(C)=O)cc1 | i | i | i | i | i | i
O=S(Cc1ccc(Br)cc1)Cc1nnc(SCc2ccc(Br)cc2)n1-c1ccccc1 (configuration not stated) | i | 12µM | 2.9µM | 10µM | ? | 16µM
COc1cc(OC)cc(C(=O)NNC(=S)NC(=O)c2cccnc2)c1 | i | ? | ? | 3.66µM | i | i
COc1ccc(Cl)cc1C(=O)CSc1nnnn1C1CCCCC1 | i | ? | ? | 18µM | i | i
CC(=O)Nc1ccc(NC(=O)CSc2nnc(N)n2-c2ccccc2)cc1 | i | i | ? | i | i | ?
Cc1ccccc1OCCCn1c(CO)nc2ccccc21 | i | ? | ? | 18.4µM | i | ?
NC(=S)N/N=C/C=C/c1ccccc1 | i | 5.8µM | i | 5.8µM | i | i
COCCCN(Cc1cc(OC)c(OC)c(OC)c1)C(=S)Nc1cccc(SC)c1 | i | 16.4µM | ? | 8.2µM | i | i
COc1ccc(NC(=O)c2cc(-c3cc(F)ccc3OC)n[nH]2)cc1OC | ? | 21µM | i | 23µM | ? | i
Fc1cccc(NC(=S)NNc2ccccc2)c1 | i | 3.3µM | i | 2.6µM | i | i
CC(=O)N1CCN(Cc2nc3cc(NC(=O)c4cccs4)ccc3n2C)CC1 | i | i | i | i | i | i
O=C(NCCc1ccc(F)cc1)c1ccc(S(=O)(=O)N2CCCC2)cc1 | i | i | ? | i | i | i
COC(C/C=C/C(=O)[C@H](C)OCc1ccccc1)OC | i | 5.2µM | ? | 7.3µM | ? | ?
CC(C)C[C@H]1CNC(=S)N1CC1CCN(CC2CCCC2)CC1 | i | i | i | i | i | i
Cc1ccc(NC(=O)COC(=O)CC2CC3CCC2C3)cc1S(=O)(=O)N1CCOCC1 (configuration not stated) | i | i | i | i | i | i
CCCCOC(=O)c1ccc(NC(=O)C(=O)CC(=O)c2ccc(OC)cc2)cc1 | i | 16.4µM | ? | 16.4µM | i | ?
Cc1ccc(-c2nc(=S)c3c(n2CC2CCCO2)CC(C)(C)OC3)cc1 (configuration not stated) | i | i | ? | i | i | i
Cc1ccc(OCCC(=O)OCC(=O)N2CCN(S(=O)(=O)c3ccc(Cl)cc3)CC2)cc1 | i | ? | i | ? | i | i
O=C(Cc1cccs1)Nc1cccc(-c2nnc(-c3ccco3)o2)c1 | i | 16µM | ? | 12µM | i | i
CCc1c(C)nc2ncnn2c1N1CCCC(C(=O)Nc2cc(F)ccc2C)C1 (configuration not stated) | i | 16.4µM | i | 20.6µM | i | i
Cc1c(C)c2ccc(O)c(CN3CCN(C)CC3)c2oc1=O | i | i | i | i | i | i
O=C(/C=C/c1cccc(Cl)c1)c1ccc([N+](=O)[O-])o1 | ? | 0.581µM | i | 0.581µM | ? | ?
COc1cc(C(=O)Nc2nnc(CC(C)C)s2)c([N+](=O)[O-])cc1OC | i | i | i | i | i | i
